High-throughput results: PubChem, several laboratories
Shown are actives, neighbours in structure and some others; about 2.2% of the full set was active somewhere.
Ins promoter up – MIN6 insulin promoter up-regulation; z-score at 5 µM; 0.3% of 190,000 active; AID 1625; MIN6 insulin promoter-GFP reporter, high-content imaging; hits give high values;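 active = z-score above 3 at 5 µM with at least 500 cells counted in the well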
NCF1 inh – p47phox (human) inhibition | P14598 | p47phox/p22phox peptide binding, fluorescence polarization, 2 h | inhibition, % at 24.7 µM | 0.53% of 220,000 active | AID 1274;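 active = inhibition above about 30%, limit read from the data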
Target sequence (P14598 whole entry, looked up): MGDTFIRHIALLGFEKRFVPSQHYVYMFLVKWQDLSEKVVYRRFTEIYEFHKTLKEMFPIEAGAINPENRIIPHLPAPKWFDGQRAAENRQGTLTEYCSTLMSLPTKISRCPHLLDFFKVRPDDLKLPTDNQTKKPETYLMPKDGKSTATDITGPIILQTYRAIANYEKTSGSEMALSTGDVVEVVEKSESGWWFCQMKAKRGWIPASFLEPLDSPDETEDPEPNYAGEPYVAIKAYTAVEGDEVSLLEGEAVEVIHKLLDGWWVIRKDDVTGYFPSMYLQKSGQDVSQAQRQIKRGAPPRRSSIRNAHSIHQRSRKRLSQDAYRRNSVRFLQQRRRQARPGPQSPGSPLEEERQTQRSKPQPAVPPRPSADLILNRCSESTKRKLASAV
Arbovirus inh – blocks arbovirus infection. inhibition, % at 10 µM. 0.37% of 200,000 active. AID 1251. arbovirus infection cell-based antiviral screen; in the data active = inhibition above about 30%
HMGR II inh – inhibitors of class II HMG-CoA reductase from Enterococcus faecalis. purified E. faecalis HMGR, NADPH absorbance 340 nm kinetic. inhibition, % at 10 µM. 0.41% of 190,000 active. AID 1066;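 active = inhibition above a set limit, the median over all tested compounds plus 3 SD, cut at about 9.5% in these data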;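 also: enzyme runs in reverse so mevalonate oxidation gives rising NADPH absorbance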
Autophagy HCS – autophagy modulation, high-content screen; AID 463193; 0.98% of 190,000 active; calls only at 10 µM (by protocol); MEF GFP-LC3 puncta imaging; test concentration mostly 10 µM;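 active = percentage of spot-positive cells more than 3 SD above its plate mean, without a fluorescence outlier flag or 80% toxicity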
DTT redox prof – compounds producing H2O2 with reducing agent – biochemical, NIH compound library profiling, artefact control for MLSCN library redox annotation, primary screen. DTT-dependent redox cycling H2O2, phenol red/HRP absorbance; 100% = 100 µM peroxide control, 0% = buffer. activation, % at 10 µM. 0.03% of 200,000 active;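 active = activation of at least 50% relative to the plate's high and low controls in the primary single-dose screen; inactive = activation below 50%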;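 also: compound incubated with DTT at 0.8 mM final as the reducing agent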
Each line names hits and unclear results; the compound was inactive in the other large screens.

CSc1ccccc1C(=O)C1CCCN(C(=O)CCN2CCCO2)C1 (centres undefined)	none
Cc1ccc(NC(=O)c2cncc(Br)c2)c(O)c1	Arbovirus inh 38.9
COc1ccccc1Nc1nnc(SCc2cc(=O)n3cc(C)ccc3n2)s1	none
CCOC(=O)c1c(NC(=O)CSc2nnc(-c3ccc(OC)cc3)o2)sc2c1CCC2	Autophagy HCS active (no result: Ins promoter up, NCF1 inh, Arbovirus inh, HMGR II inh)
CCc1nnc(NC(=O)c2cc3ccccc3oc2=O)s1	Arbovirus inh 65
CCc1ccc(NC(=O)CS(=O)CC(=O)NC(C)CCc2ccco2)cc1 (centres undefined)	Autophagy HCS active (no result: Ins promoter up)
CC1=Nc2ccccc2/C1=C/c1nc(-c2ccc(C)s2)oc1O	none
Cc1cc(C)cc(N=C2SC(CC(=O)Nc3ccccc3)C(=O)N2CCN2CCOCC2)c1 (centres undefined)	Autophagy HCS active
CSc1nc(C)c(CCO)c(=O)[nH]1	Arbovirus inh 31
CCn1c(SCc2nc3ccccc3[nH]2)nnc1-c1ccccc1OC	none
CCOc1ccc(N2C(=O)CC(NCc3ccc(F)cc3)C2=O)cc1 (centres undefined)	Autophagy HCS active
Cc1c(C(=O)OC2CCCC2)[nH]c2c1C(=O)CC(c1ccco1)C2 (centres undefined)	Autophagy HCS active
Cc1ccc(CN2C3CCCC2CC(NC(=O)c2ccc(C)cc2)C3)cc1 (centres undefined)	none
O=C(CCc1nnc(CCCc2ccccc2)o1)NCCc1ccccc1	HMGR II inh 15
NS(=O)(=O)c1ccc(CCNC(=O)c2ccccc2[N+](=O)[O-])cc1	none
NNC(=O)[C@@H]1C[C@@H]1c1ccccc1	none
O=C(CCc1nnc(CCCc2ccccc2)o1)NCCc1ccco1	none (no result: Ins promoter up)
Cc1ccc(NC(=O)Cn2c(O)c(N=NC(=O)c3cc4ccccc4cc3O)c3ccccc32)cc1	NCF1 inh 57.6
COc1ccc(-n2nc(C(=O)c3cccs3)cc(-c3nc4ccccc4[nH]3)c2=N)cc1	Autophagy HCS active (no result: Ins promoter up)
COc1ccc(N=Cc2nc(-c3ccco3)oc2O)cc1	HMGR II inh 11 (no result: Ins promoter up)
CC(C)NC(=O)C(=O)NNC(=O)CCc1ccccc1	none
Cc1nnc(N(C)C(=O)c2ccc3c(c2)OCO3)s1	none
COc1cc([C@@H]2[C@H]3CN(C)CC=C3C(C#N)=C(N)C2(C#N)C#N)cc2c1OCO2	Autophagy HCS active (no result: Ins promoter up)
Cc1c(NC2(c3nnnn3-c3ccc(Br)cc3)CCCCC2)c(=O)n(-c2ccccc2)n1C	HMGR II inh 23
Cc1nnc(SCC(=O)N2c3ccccc3CC2C)[nH]c1=O (centres undefined)	none
CCOc1cc(N2CCOCC2)c(OCC)cc1NC(=O)CCS(=O)(=O)c1ccc(Cl)cc1	none
Cc1ccc(C(=O)NC(=S)Nc2cccc(-c3nc4ccccc4s3)c2)cc1	HMGR II inh 10.2
CCOC(=O)c1nc(Nc2cc(C)cc(C)c2)c2ccccc2n1	none
O=C(Nc1ccc(Oc2ccc(NC(=O)Nc3ccc([N+](=O)[O-])cc3)cc2)cc1)Nc1ccc([N+](=O)[O-])cc1	none (no result: Arbovirus inh, HMGR II inh, Autophagy HCS, DTT redox prof)
Cc1cccc(Cn2c(=O)n(-c3ccc(CC(=O)NCc4ccco4)cc3)c(=O)c3sccc32)c1	none
COc1ccc(S(=O)(=O)N(C)c2ccc(C(=O)N3CCC(C(N)=O)CC3)cc2)cc1	none
COc1cc(SC)ccc1C(=O)Nc1ncc(Cl)cc1Cl	Autophagy HCS active
C=C(C)C1Cc2c(C)nn(-c3cc(C)c4ccccc4n3)c2C1 (centres undefined)	none (no result: Ins promoter up, NCF1 inh, Arbovirus inh, HMGR II inh)
Cc1c(Cl)cccc1N1CC(C(=O)Nc2nccs2)CC1=O (centres undefined)	NCF1 inh active
CCOC(=O)C1=C(c2ccccc2)Nc2ncnn2C1c1ccc(C(=O)O)cc1 (centres undefined)	none (no result: Arbovirus inh, HMGR II inh, Autophagy HCS, DTT redox prof)
Cc1ccccc1-c1nc2sc3c(c2c(=O)o1)CCC3	none
Cc1ccc(-n2c(C)cc(C(=O)CN3CCCCC3)c2C)cc1	none
Cn1cc([N+](=O)[O-])c(C(=O)Nc2ccc(-c3nc4ccccc4[nH]3)cc2)n1	HMGR II inh 12
CC(C)CNC(=O)CSc1nnc(-c2cccc(S(=O)(=O)N3CCCCC3)c2)o1	Ins promoter up 4.75
Cc1c(NS(=O)(=O)c2ccc(Br)s2)c(=O)n(-c2ccccc2)n1C	HMGR II inh 10.4
C=CCOc1ccc2nc(NC(=O)OC)[nH]c2c1	Autophagy HCS active
O=C(c1ccc2c(c1)OCO2)N1CCCC1	Ins promoter up 8.9
Cc1ccc(C(=O)N2CCCC2)cc1Br	NCF1 inh 92
CCc1nnc(NC(=O)CCC(=O)N2CCCC2)s1	NCF1 inh 89.9
C=CCn1c(SCCOc2ccc(OC)cc2)nnc1C(C)NC(=O)Cc1ccc(OC)cc1 (centres undefined)	Ins promoter up 4.2
O=C1c2ccccc2C(=O)c2c(NCCCN(CCO)CCO)cccc21	NCF1 inh 37.3
Cc1c(C(=O)Nc2ccccc2)cn2c(nc3ccccc32)c1C#N	none
COc1ccc(C[C@H]2CN3C(=NC[C@@H]3C(C)C)N2C[C@H](C)NC(=O)c2ccc(C)c(Br)c2)cc1	none
O=C(Cn1cccc1C(=O)c1ccccc1)NCCCN1CCOCC1	none
CN1CCN(c2ccc(NC(=O)c3ccc(-c4ccc(Br)cc4)o3)cc2)CC1	Autophagy HCS active
Cc1cccc(CSc2nc3ccncc3n2CC(=O)Nc2cc(C)cc(C)c2)c1	HMGR II inh 12.5
c1ccc(-c2cn3nc(-c4ccccc4)cnc3n2)cc1	Autophagy HCS active
CN1CCN(C(=O)C2=C[C@@H](C3CC3)C[C@@H](OCc3ccc(CO)cc3)O2)CC1	HMGR II inh 9.8
CCOC(=O)c1cnc2c(-c3ccc(Cl)cc3)cnn2c1C	none
CCc1c(C)c(C#N)c2[nH]c3ccccc3n2c1=S	NCF1 inh 30 (no result: Arbovirus inh, HMGR II inh, Autophagy HCS, DTT redox prof)
Oc1ccc(C2=Nn3c(nnc3-c3ccco3)SC2)cc1O	HMGR II inh 12.3
CCCCNC(=S)N/N=C1\C(=O)c2cccc3cccc1c23	none
CCOC(=O)c1cnn(CCOC(=O)c2ccc(F)cc2)c1NC(=O)c1ccc(F)cc1	none
C[C@H]1CC[C@H]2C(=O)N3[C@H](c4cccc(N5CCCC5=O)c4)[C@@H](C)CC[C@H]3C(=O)N2[C@@H]1c1cccc(N2CCCC2=O)c1	none
Cc1cc([N+](=O)[O-])ccc1NC(=O)c1cncc(Br)c1	none
O=C(c1ccc(-c2ccccc2)cc1)C1CCCN(C(=O)c2ccncc2)C1 (centres undefined)	Autophagy HCS active
CC1(C)CC(=O)C2=C(C1)Nc1cc3c(cc1C2c1ccc2c(c1)OCO2)OCO3 (centres undefined)	NCF1 inh 59.4
O=c1/c(=C/c2ccc(O)c([N+](=O)[O-])c2)sc2nc3ccccc3n12	Arbovirus inh 30
CCn1c(CNC(=O)c2ccccc2)nc2ccccc21	none (no result: Ins promoter up, NCF1 inh, Arbovirus inh, HMGR II inh)
CCOC(=O)Cc1nn(Cc2ccc(Cl)cc2)c(=O)c2ccccc12	none
